Source: ChEMBL document CHEMBL4513216, “Probing the Open Global Health Chemical Diversity Library for Multistage-Active Starting Points for Next-Generation Antimalarials” (ACS Infect Dis, 2020)
About 8,600 (12%) of roughly 69,000 compounds showed an effect of 50% or more. Shown is part of a subset that was picked to be rich in strong results.

Test system: Plasmodium berghei
Test: Screen against P. berghei liver stage (PbLuc), transformed with Luciferase, at 10uM
Assay type: functional, HepG2
Settings: tested at 10 uM

| SMILES | INHIBITION |
| --- | --- |
| CC(C)COc1ccc(C2SCC(=O)Nc3c2c(=O)[nH]n3C(C)C)cc1 (centres undefined) | 52.4% |
| Cn1cnc(S(=O)(=O)N2CCCc3c(F)cc(F)cc32)c1Cl | 30.3% |
| Cc1ccc(Nc2nccc(C3CN(C(C)C)C3)n2)nc1 | 61.7% |
| Cc1ccccc1-n1cc(CNc2ncnc3c2CCNCC3)cn1 | -20.7% |
| NCC(=O)N1CCCC(O)(CN2CCN(c3ccccc3)CC2)CC1 (centres undefined) | 2.55% |
| CC(=O)c1cccc(CN2CCCC23CCN(c2ccccn2)CC3)c1 | 19.8% |
| CCCNC(=O)c1cccc(CNCc2csc(C(C)(C)C)n2)c1 | 77.4% |
| Cc1oncc1C(=O)NCc1cc(=O)n2c(n1)CN(CC1CC1)CCC2 | 36.4% |
| O=C(COc1ccccc1NCc1ccoc1)N1CCOCC1 | -5.22% |
| COc1ccc(-c2cc(N)ccn2)c(OC)c1OC | 61.5% |
| CN(C)C(=O)CN1CCC2(CCCN(Cc3cccnc3)C2)C1=O (centres undefined) | 72.9% |
| CCCC(C)C(=O)NCc1cn2cc(Br)ccc2n1 (centres undefined) | -19% |
| CC(C)c1nn(C)c(N(C)C)c1CNCCC(=O)N(C)C | 3.19% |
| CO[C@@H]1CCN(Cc2ccoc2)[C@@H]2CN(Cc3ccco3)C[C@@H]21 | 45.2% |
| CC(C)n1ncc2cc(NC(=O)N3CCC(C(N)=O)C3)cnc21 (centres undefined) | 7.08% |
| Cc1ccc(OC2(C(=O)O)CCN(C(=O)CCc3ccco3)CC2)cn1 | 34.4% |
| CNC(=O)CN1CCC2(CC1)C[C@@H](O)[C@H](c1ccccc1)NC2=O | 44.8% |
| Fc1cccc(CN2CCC(c3noc(-c4ccccn4)n3)CC2)c1F | -6.73% |
| O=S(=O)(Cc1c(F)cccc1Cl)Cc1nnnn1C1CC1 | 25.8% |
| O=C(Cc1cccs1)N1CCc2nnc(COc3cncnc3)n2CC1 | 47.5% |
| CC(C)(CNc1cccc(Cl)c1)NC(=O)C1CCCN(CC(N)=O)C1 (centres undefined) | 69.9% |
| CN1CCN(S(=O)(=O)c2ccccc2)Cc2cccnc21 | 14.9% |
| Cc1cc(-c2cnc(C)nc2CN(C)C(=O)c2cc(C3CC3)on2)on1 | -18.9% |
| COc1cccc2c1ccn2CCC(=O)N1CCC(C(=O)O)CC1 | 25.1% |
| Cn1cc(CN2CCCC3(CCN(Cc4ccncc4)C3=O)C2)cn1 (centres undefined) | 43.1% |

| SMILES | INHIBITION |
| --- | --- |
| COCc1nc(C2CC2)nn1-c1ccccc1Cl | 37.2% |
| COCC(=O)N1CCCn2c(CN3CCCC3)nnc2C1 | 56.6% |
| CCN1CCCCC1C(=O)N1CCN(C(=O)OC)CC1 (centres undefined) | 29.9% |
| O=C(NC1CCCC1)N1CC[C@H]2[C@H]1CCN2c1nncs1 | 26% |
| COC(=O)N1CCc2ccc(NC(=O)c3cn(C)nn3)cc2C1 | -28.4% |
| CC(C)N1CCCN(c2nc(-c3cccnc3)nc3c2cnn3C)CC1 | 86.6% |
| COc1ccc(CCN2CC(NCc3ncc[nH]3)CC2=O)cc1 (centres undefined) | -5.19% |
| NS(=O)(=O)Cc1ccc(CNc2cncc(-n3cccn3)n2)cc1 | 11.6% |
| CSCCC(NC(N)=O)C(=O)NCc1ccc(-n2cccn2)cc1 (centres undefined) | 56.6% |
| Cc1nc(-c2noc3ccc(C(=O)NCCN4CCOCC4)cc23)cs1 | 46.7% |
| COCC1CN(CC2CC2)Cc2nn(C)cc21 (centres undefined) | 55.7% |
| O=C(O)CCc1cccc(C2CCCN2Cc2cccc(Cl)c2)n1 (centres undefined) | 19.6% |
| CCn1cc(Br)c(C(=O)NCc2cnn(C)c2)n1 | -13.2% |
| COCc1nnc2n1CCN(Cc1ccoc1)C2 | 33% |
| O=C(c1ccc(=O)[nH]n1)N1CCc2ccccc21 | 38.8% |
| OC1(Cn2ccnc2)CCN(C[C@]2(O)CCCN3CCCC[C@@H]32)CC1 | 28.8% |
| COc1ccc(C[C@H]2CN(C(=O)c3ccc(C)nc3)CC[C@@H]2OC)cc1 | -12.2% |
| O=C(NCc1nncn1C1CCCCC1)C1COc2ccccc2O1 (centres undefined) | 35.4% |
| COCCNC(=O)C[C@@H]1COC[C@H]2CN(Cc3cccnc3)C[C@@H]12 | 40.5% |
| O=C(CCOc1ccccc1)N1CCCC(c2ncc[nH]2)C1 (centres undefined) | 52.7% |
| COCCN1CCc2ncnc(-c3ccccc3)c2CC1 | 8.66% |
| Cn1cc(CN2CCC(F)(F)C3(CCN(c4ncccn4)C3)C2)cn1 (centres undefined) | 9.51% |
| CCNc1cc2c(nn1)CCN(C(=O)CCc1c(C)noc1Cl)C2 | 0.411% |
| Cc1nn(C)c2ncc(CN3CCCCCC3)cc12 | 44.9% |
| CCOCCn1nc(C2CCNCC2)n(Cc2ccccc2)c1=O | 8.51% |

| SMILES | INHIBITION |
| --- | --- |
| Cc1cc(C)nc(C2CCCN2c2ccnc(C)n2)n1 (centres undefined) | 7.52% |
| COc1cccc([C@@]2(O)CC[C@@H]3CN(C(=O)c4cn(C)nc4C)C[C@@H]32)c1 | -1.95% |
| CO[C@H]1CCN(Cc2cnn(C)c2)[C@@H]2CN(Cc3ccncc3)C[C@H]12 | 7.31% |
| c1cnn(CC2CCCCN2Cc2nc(-c3ccoc3)no2)c1 (centres undefined) | 31.8% |
| Nc1nc(CC(=O)N2CCCC(CCc3cccc(F)c3)C2)cc(=O)[nH]1 (centres undefined) | 7.3% |
| O=c1[nH]c(NCCCO)nc2c1C1(CCCC1)Cc1ccccc1-2 | 64% |
| COc1ccc(CCNC(=O)C(C)Nc2cc(C)ccc2C)cc1 (centres undefined) | 44.9% |
| Cc1nc(CN2CCN(C(=O)CCc3cccnc3)CC2)no1 | 65.2% |
| Cc1cnn(CC(C)NCc2cccnc2)c1 (centres undefined) | -3% |
| Fc1ccccc1OC1CCN(CCn2cc3ccccc3n2)CC1 | 89.3% |
| Cc1cnn(CC2CN(Cc3nc4ccccc4o3)CCO2)c1 (centres undefined) | -61.4% |
| O=C(Nc1cccc(CN2CCOC2=O)c1)N1CCCCCC1 | -4.12% |
| CCc1nc(CN2CCCN(c3nc4ccccc4o3)CC2)no1 | -8.19% |
| Cc1nc(N2CCCC2)ccc1NCc1ccccn1 | 42.3% |
| CN(C)Cc1cn2c(n1)CN(CC1CCCC1)CC2 | 29% |
| CC[C@H]1N(CC2CCC2)CCC[C@]12CCC(=O)N2Cc1ccncc1 | 19.8% |
| O=C(O)c1cc(-c2cncnc2)cc(S(=O)(=O)N2CCCCCC2)c1 | -8% |
| CN(c1ccc(CNC(=O)c2c[nH]c(=O)c(Cl)c2)cc1)C1CCCCC1 | 77.6% |
| COc1cccc(CC(=O)N2CC[C@@H]3CN(C)S(=O)(=O)[C@@H]3CC2)c1 | -1.28% |
| Cc1nonc1CN(C)c1nc(-c2cccnc2)nc2c1CCNC2 | 81.1% |
| CC(=O)N1CCC(NC(=O)NCc2ncc(-c3ccccc3)o2)CC1 | 47.1% |
| COCC(=O)Nc1ccc(Sc2nncn2C)c(Cl)c1 | 31.7% |
| CC(C)OCc1nn(C)c2c1CCN(Cc1ccco1)C2 | -16.9% |
| CS(=O)(=O)N1C[C@@H]2COC[C@]2(C(=O)NCCc2cccs2)C1 | 24.9% |
